# Data as given in ChEMBL document CHEMBL3988442, “University of Dundee, Small-Polar-MMV Screening Library” (2021).
# About 13,000 (27%) of roughly 48,000 compounds showed an effect of 50% or more. The list shows a part of the results.
# System: Wolbachia pipientis
# Assay: Anti-Wolbachia Cell-Based Screen
# Type: functional
# Set-up: scale not given: in the data most compounds retested in dose-response had high values
# Conditions: 5 µM
row,Compound,Percent Effect [%]
1,Cn1c(C2CC2)nc2c1CCN(CC(=O)NC1CCCCNC1=O)C2 (stereo not drawn),-7.835
2,CCOc1ccc(C#N)cc1NCC(=O)Nc1cc(C)no1,4.952
3,COC[C@@]12CCO[C@@H]1CCN(C(=O)C1CCSCC1)C2,-9.781
4,COc1cccc(OCCNS(=O)(=O)Cc2ccccc2)c1,102.8
5,CCc1nnc2n1CCN(CC(=O)Nc1cc(C(C)(C)C)nn1C)C2,-9.721
6,Cn1c(CN2CCOC(CNc3cccnn3)C2)nnc1C1CC1 (stereo not drawn),105.6
7,CC(=O)Nc1nc(C(=O)N2CCCC2Cn2cc(C)cn2)cs1 (stereo not drawn),-2.697
8,CCOC(=O)[C@H]1[C@@H](O)C(=O)N(C)C12CCN(C(=O)CC(C)C)CC2,122.2
9,O=C(NCCn1nc2ccccn2c1=O)c1cc[nH]n1,8.097
10,CC(C)CN1C[C@H]2C[C@H](C(=O)N3CCCC3)[C@@H](C1)O2.O=C(O)C(F)(F)F,105.1
11,CO[C@H]1CO[C@@]2(CCCN(C(=O)N3CCCC3)C2)C1,89.24
12,Cc1nn(C)cc1S(=O)(=O)N[C@@H]1CCC[C@@H](N2CCCC2)[C@@H]1O,95.33
13,O=C(O)C(F)(F)F.O=C([C@H]1CC[C@@H]2[C@@H](CCN2C2CCCC2)O1)N1CCOCC1,125.5
14,Cc1cccc(S(=O)(=O)N2C[C@@H]3C[C@@H](c4nnc(C)[nH]4)O[C@@H]3C2)c1,102.4
15,NC(=O)[C@@H]1Cc2ccccc2CN1S(=O)(=O)N1CCCCC1,78.36
16,O=C(NC[C@H]1OC[C@@H](NC2COC2)[C@@H]1O)C1CCCC1,-18.2
17,CC(C)n1nc(Cn2cccn2)c2c1CN(C1CCOC1)C2.O=C(O)C(F)(F)F (stereo not drawn),-7.587
18,CCn1cc(NC(=O)C2CCN(CC(=O)NC(C)(C)CC)CC2)cn1,91.29
19,Clc1snnc1CN1CCCC(Cn2cncn2)C1 (stereo not drawn),3.779
20,Cc1nc(C)c(CC(=O)NCc2ccccc2F)s1,8.727

row,Compound,Percent Effect [%]
1,CCOc1cc(CN2CCCC2)ccc1Oc1cccc(C#N)n1,-4.025
2,CCNC(=O)[C@@H]1C[C@H](N)CN1C1CCN(c2ccccc2OC)CC1,-4.243
3,Clc1ccc2cccnc2c1CN1CCCC1Cn1cncn1 (stereo not drawn),-9.545
4,Cc1nc(C(=O)N2C[C@@H]3COC[C@]3(COCc3cccnc3)C2)cs1,-15.42
5,c1ccc(-c2nccc(CNCC3CCCN3c3cccnn3)n2)cc1 (stereo not drawn),1.65
6,CC1=N[C@@]2(CC[C@@H]3CN(S(C)(=O)=O)C[C@@H]32)C(=O)N1CC(C)C,-10.09
7,Cc1nc(CNC(=O)NCCC2=CCCC2)oc1C,-10.48
8,Cc1nc2c(c(NCC(c3ccccc3C)N(C)C)n1)CCNC2 (stereo not drawn),96.84
9,CC(C)N(C)Cc1n[nH]c2c1CCN(C(=O)c1cc[nH]n1)C2,93.85
10,CS(=O)(=O)N1CCC(NCC2(N3CCOCC3)CCCCC2)CC1,-12.17
11,Cc1ccc(CC(=O)NCC(Cc2ccc(F)cc2)C(N)=O)cn1 (stereo not drawn),110.1
12,CCc1cc(N(C)Cc2nonc2C)nc(N2CCOCC2)n1,-1.429
13,Cc1cc(C)n(CC2CCCN2CC(=O)N(C)Cc2cnn(C)c2)n1 (stereo not drawn),3.257
14,CCNC(=O)CN(Cc1ccoc1)C1CCCCC1,-9.878
15,CNC(=O)CN1CCO[C@H]2CN(C(=O)C3CC3)C[C@H]21.O=C(O)C(F)(F)F,8.052
16,O=C(NCCCN1CCCC1=O)c1ccc(-n2ccc3ccccc32)s1,114.9
17,CN1CCCN(C(=O)c2nc3c(o2)CN(C(=O)c2cccnc2)C3)CC1.O=C(O)C(F)(F)F.O=C(O)C(F)(F)F,-2.795
18,CCN(CC)S(=O)(=O)N1C[C@@H](O)[C@H](Oc2cccc(F)c2)C1,71.42
19,Cn1cnc2cc(C(=O)NS(=O)(=O)c3ccc(F)cc3)ccc21,-13.37
20,O=C(O)C(F)(F)F.O=C(c1cocn1)N1C[C@@H]2CN(CC3CC3)CCO[C@@H]2C1,1.689

row,Compound,Percent Effect [%]
1,COCC(=O)N1CCN(S(=O)(=O)c2ccccc2)[C@H]2CS(=O)(=O)C[C@H]21,117.3
2,CCC1=N[C@@]2(CC[C@@H]3CN(S(=O)(=O)CC)C[C@@H]32)C(=O)N1CC(C)C,-13.66
3,CC(C)C(=O)N1CCC2(CC1)NC(=O)[C@H]1CN(C(=O)N(C)C)C[C@H]12,-23.47
4,CCOc1ccc(C(C)Nc2ncnc3c2CCNC3)cc1OCC (stereo not drawn),-5.441
5,CS(=O)(=O)c1ccc(CNC[C@H]2COCc3nc4cccnc4n32)cc1,-5.618
6,CC(C)Cc1noc(CN(C)C(=O)C2COc3ccccc3C2)n1 (stereo not drawn),-0.9273
7,COc1cccc(-c2noc3c2CN(c2nc(C)ncc2C)CC3)c1,-35.21
8,O=C(Cn1cc(C2CC2)nn1)NC(c1cc(F)ccc1F)C1CC1 (stereo not drawn),-5.532
9,CCc1cc(NCCS(=O)(=O)N(C)C)nc(N2CCOCC2)n1,7.02
10,Cc1oc(C(=O)O)cc1S(=O)(=O)Nc1cccc(-n2nccc2C)c1,-0.5451
11,CC(C(=O)Nc1ccc(N2CCCC2)nc1)n1cccn1 (stereo not drawn),93.36
12,CC(C)(C)SCCN1CC(=O)N2CC[C@@H](O)C[C@H]2C1=O,105.3
13,CCOCC(=O)N1C[C@H]2CN(CC3CC3)C(=O)[C@H]2C1,-26.93
14,CCN1CCN(S(=O)(=O)N2CCc3ccccc3C2)[C@H]2CS(=O)(=O)C[C@H]21,-15.22
15,CC(C)NC(=O)N1CCc2onc(C(=O)Nc3cccnc3)c2C1.O=C(O)C(F)(F)F,-28.12
16,CNC(=O)CN1CCC2(CCCN(CC3CCOC3)C2)CC1.O=C(O)C(F)(F)F.O=C(O)C(F)(F)F (stereo not drawn),105.4
17,COCCOCC(=O)N(Cc1cccc(C)c1)C(C)C,-6.619
18,CCc1nc(CNc2ccc(C(=O)NCc3ccco3)cc2C)no1,-7.097
